PubChem BioAssay (NCI)
This is part of a sample that, as a whole, favours compounds with a hit. Of some 83,000 tested, about 20% had one in any assay.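 The test compound was applied at a single concentration to cells in 96-well plates for 48 hours, and percent growth was recorded.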 Activity calls are given as the source filed them. How the source made its calls: active means growth percent below 10; inactive means the rest.

Legend:
Test in all cases: NCI-60 one-dose screen, 48 h (100 = growth as untreated, 0 = no growth, -100 = all killed)
Conditions in all cases: 10 µM unless noted
[1] = tested on: NCI-H23 lung
[2] = tested on: NCI-H226 lung
[3] = tested on: NCI-H322M lung
[4] = tested on: HOP-62 NSCLC
[5] = tested on: NCI-H460 lung
[6] = tested on: HOP-92 NSCLC
[7] = tested on: NCI-H522 lung
[8] = tested on: A549/ATCC NSCLC
[9] = tested on: 786-0 renal
[10] = tested on: COLO 205 colon
[11] = tested on: DU-145 prostate
[12] = tested on: K-562 leukemia
[13] = tested on: MALME-3M melanoma
[14] = tested on: MDA-MB-231 breast
[15] = tested on: RXF 393 renal
[16] = tested on: SF-268 CNS
[17] = tested on: SF-295 CNS
[18] = tested on: SF-539 CNS
[19] = tested on: UACC-257 melanoma
[20] = tested on: M14 melanoma

Measured: growth

COC(=O)CCc1n(Cc2ccc3ccccc3c2)c2ccccc2[n+]1Cc1ccc2ccccc2c1
inactive: [2] 17.7% | [3] 36.6% | [4] 19% | [8] 38.3% | [9] 15.4% | [11] 28% | [15] 23.7% | [16] 12.1% | [17] 13.1% | [18] 16.3%
active: [1] -7.39% | [5] 6.29% | [6] -34.4% | [7] -29.4% | [10] -57.3% | [12] 9.25% | [13] -34.5% | [14] -39.4% | [19] -28.2% | [20] -25.5%

COc1cc(/C=C/C(=O)/C=C/c2cc3ccc(Cl)cc3n(Cc3ccccc3)c2=O)ccc1O
active: [1] -20.6% | [2] -6.08% | [4] -6.74% | [5] -29.1% | [6] -5% | [7] -37.6% | [8] -3.99% | [9] -55.7% | [10] 7.89% | [11] -35.1% | [12] 3.2% | [13] 4.83% | [14] -16.7% | [15] -79.9% | [17] 5.91% | [18] 9.94% | [19] -13.9% | [20] -11.3%
inactive: [3] 23.9% | [16] 13.7%

CN(C)C(CNc1oc(-c2cccc3ccccc23)nc1C#N)c1ccco1 (stereo not given)
inactive: [1] 97.1% | [2] 101% | [3] 99.9% | [4] 94.9% | [5] 101% | [6] 94% | [7] 86.9% | [8] 91.6% | [9] 90.1% | [10] 93.1% | [11] 98.7% | [12] 74.5% | [13] 98% | [14] 107% | [15] 99.3% | [16] 91.4% | [17] 90.1% | [18] 102% | [19] 98.5% | [20] 91.9%

COc1ccc(Cl)c([N+](=O)[O-])c1
inactive: [1] 98.5% | [2] 101% | [3] 98.8% | [4] 93.4% | [5] 108% | [6] 98% | [7] 95.7% | [8] 99.6% | [9] 99.2% | [10] 116% | [11] 108% | [12] 99.8% | [13] 106% | [14] 102% | [15] 108% | [16] 104% | [17] 98% | [18] 91.9% | [19] 111% | [20] 96.3%

CNS(=O)(=O)c1cccc(-c2ccc3c4c(n(C)c(=O)c3c2)-c2ccccc2C4=O)c1
active: [5] 7.51%
inactive: [1] 43.9% | [2] 33.1% | [3] 92.8% | [4] 22.2% | [6] 61.2% | [7] 49.3% | [8] 24% | [9] 25.3% | [10] 66.5% | [11] 20.7% | [12] 41.3% | [13] 55% | [14] 87.1% | [15] 96.5% | [16] 58.6% | [17] 24.1% | [18] 53.8% | [19] 96.3% | [20] 60.1%

COc1ccc(/C=C(/C(=O)N2CCN(Cc3ccccc3)CC2)c2cc(OC)c(OC)c(OC)c2)cc1O
inactive: [1] 81% | [2] 81.7% | [3] 91.2% | [4] 74.2% | [5] 58.4% | [6] 44.3% | [7] 44.8% | [8] 68% | [9] 87.6% | [10] 110% | [11] 82.3% | [12] 23.1% | [13] 65.8% | [14] 76.9% | [15] 62.3% | [16] 72.6% | [17] 82.8% | [18] 55.7% | [19] 54.7% | [20] 38%

COc1ccc(Cc2nc(C#N)c(N3CCN(c4ccc(F)cc4)CC3)o2)cc1
inactive: [1] 86.3% | [2] 74.1% | [3] 99.5% | [4] 95.8% | [5] 104% | [6] 88.2% | [7] 73.6% | [8] 92.1% | [9] 91.1% | [10] 103% | [11] 100% | [12] 75.3% | [13] 104% | [14] 98.4% | [15] 76% | [16] 90.5% | [17] 95.5% | [18] 98.2% | [19] 112% | [20] 90%
